# A selection: hits, their analogues and other compounds. The true share with any hit is near 21%.
# DRD3 antagonist = blocks the human D3 dopamine receptor; 360,000 compounds, 2.5% hits; AID 652054; max response, negative = inhibition, %; D3R cells, DiscoveRx beta-arrestin luminescence, antagonist mode; hits give low values; in the data active = max response below about -50%; inconclusive = no clear call, values can overlap the other calls; also: % is scaled to controls: 0 for no effect and ±100 for the full control effect
# Target sequence (P35462 whole entry, looked up): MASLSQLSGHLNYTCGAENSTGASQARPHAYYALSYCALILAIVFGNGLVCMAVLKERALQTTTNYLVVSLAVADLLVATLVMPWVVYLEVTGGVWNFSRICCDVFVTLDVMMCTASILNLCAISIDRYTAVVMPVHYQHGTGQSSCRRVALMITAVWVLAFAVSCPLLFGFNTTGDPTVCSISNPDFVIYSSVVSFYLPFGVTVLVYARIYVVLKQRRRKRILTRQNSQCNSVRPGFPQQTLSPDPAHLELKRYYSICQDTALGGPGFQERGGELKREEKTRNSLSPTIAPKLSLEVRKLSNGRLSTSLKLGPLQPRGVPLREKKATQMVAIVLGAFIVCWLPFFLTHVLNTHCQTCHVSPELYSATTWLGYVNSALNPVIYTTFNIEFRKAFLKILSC
#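 Cells plated overnight at 1500 cells/well, then exposed to library compounds with dopamine controls for 90 minutes at 37 degrees C. DiscoveRx reagent added for 30–60 minutes at room temperature; luminescence read, quantitative HTS format.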
# IL1B secr inh = blocks inflammasome-driven IL-1 beta release; THP-1 LPS/ATP IL-1B secretion, AlphaLISA, 16 h; hits give low values; AID 743279; activity change, % at 57.5 µM; 360,000 compounds, 4.7% hits; in the data active = activity change below about -50%; inconclusive = mostly about -30% to -49%; also: % is scaled to controls: 0 for no effect and ±100 for the full control effect
#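 Secreted IL-1B measured by AlphaLISA bead assay after 16 h compound exposure of THP-1 cells; compounds (final up to 57.5 uM) added 1 h before LPS (250 ng/mL) and ATP (1.25 mM) stimulation; lower signal means less secretion.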
# ClpP mod = qHTS Assay for Activators of ClpP | Potency, µM (top dose mostly 57.5 µM), for the others: at the top dose activity change, negative = active | purified B. subtilis ClpP, FRET peptide cleavage, 20 min | ATP-dependent Clp protease proteolytic subunit (Bacillus subtilis (strain 168)), P80244 | AID 651965, 2013 | 340,000 compounds, 1.9% hits; active = well fitted falling curve with a large enough effect; inconclusive = small, poorly fitted or top-dose-only effect; inactive = no such curve, though single readings can be large or run the other way; also: potency is read from the fitted curve at half-maximal effect; the source files actives as falling curves though it sought activators and does not explain the sign; nearly all actives have a fitted effect of over 65% in size
# Target sequence (P80244 whole entry, looked up): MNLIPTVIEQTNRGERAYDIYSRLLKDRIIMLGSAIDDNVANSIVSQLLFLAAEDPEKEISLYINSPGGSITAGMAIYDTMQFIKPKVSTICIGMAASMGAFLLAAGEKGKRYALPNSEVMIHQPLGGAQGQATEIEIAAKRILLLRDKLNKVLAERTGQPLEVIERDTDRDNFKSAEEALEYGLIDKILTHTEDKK
#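 ClpP 10 microg/mL final, pH 8 Tris/KCl buffer with BSA, glycerol, Tween-20; compound pinned in; FRET-FV substrate; RT 20 min; Ex320/Em430; ΔFRET vs ADEP 5.8 microM, DMSO, no enzyme.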
# DT40 TDP1 CPT = DT40-hTDP1 cell growth loss with CPT; 420,000 compounds, 12% hits; AID 686979; chicken DT40 Tdp1-/-;hTDP1 cells + 20 nM CPT, ATP luminescence, 48 h; Potency, µM (series often up to 46.2 µM), for the others: at the highest dose activity change, negative = growth inhibition, actives largely listed as inhibitors; also: potency is read from the fitted curve at half-maximal effect; % is scaled to controls: 0 for no effect and ±100 for the full control effect; nearly all actives have a fitted effect of over 55% in size
#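 Chicken DT40 Tdp1-/- cells stably complemented with human TDP1 were seeded at 400 cells/well in medium containing 20 nM camptothecin, exposed to pin-transferred compounds, and grown at 37 °C for at least 48 hr. Viability was read as ATP luminescence.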
# D3 ag = activates the human D3 dopamine receptor | P35462 | D3R DiscoveRx beta-arrestin cells, luminescence, 90 min | max activation, % | 410,000 compounds, 0.58% hits | AID 652048; in the data active = max activation above about 30%; also: 0% is about no effect
#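 Agonist-mode cell screen: cells plated at 1500/well and incubated overnight at 37 °C, then exposed to library compounds for 90 min at 37 °C. Detection reagent was added for 30–60 min at room temperature, and luminescence was read.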
# DT40 TDP1 no CPT = qHTS for Inhibitors of human tyrosyl-DNA phosphodiesterase 1 (TDP1): qHTS in cells in absence of CPT. DT40 Tdp1-/- hTDP1 cells, no CPT, ATP luminescence, 48 h. Potency, µM (doses to about 46.2 µM), for inactives: at the highest dose activity change, negative = growth inhibition, usual class: inhibitors. 420,000 compounds, 15% hits; also: potency is read from the fitted curve at half-maximal effect; % is scaled to controls: 0 for no effect and ±100 for the full control effect; nearly all actives have a fitted effect of over 55% in size
#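 Growth kinetics read by CellTiter-Glo luminescence after ≥48 hr at 37 °C. Cells: DT40 Tdp1-/- stably carrying human TDP1, 400 per well, compound exposure in the absence of CPT (DMSO vehicle).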
# * hit, by the source's call; ? = inconclusive; · = no result given. Unless noted, calls follow the shape of the dose curve; as a rule, active = well fitted inhibition curve with a large enough effect; inconclusive = small, poorly fitted or top-dose-only effect; inactive = flat fitted curve, though single readings scatter.
SMILES,DRD3 antagonist,IL1B secr inh,ClpP mod,DT40 TDP1 CPT,D3 ag,DT40 TDP1 no CPT
Cc1ccccc1C(=O)N1CCN(c2ccc(NC(=O)c3ccc([N+](=O)[O-])o3)cc2)CC1,-72*,-95*,·,5.2µM*,-9,2.3µM*
O=C(CC(=O)c1c(F)cccc1Cl)c1ccccc1O,-22,7,-10%,?,-18,12µM*
CCCn1cc(CN2CCC(C(=O)Nc3cccc(-c4cscn4)c3)CC2)c(C)n1,-18,-72*,-2%,?,-10,?
COC(=O)c1ccccc1NC(=O)c1noc2c1CC(C(C)(C)C)CC2 (configuration not stated),25,6,-3%,?,-17,21µM*
CC(=O)Nc1ccc(S(=O)(=O)N(C)CC(=O)OCC(=O)c2ccc3c(c2)NC(=O)CO3)cc1,-8,12,0%,2%,2,7%
O=C(c1ccc(S(=O)(=O)Cc2cc(F)ccc2F)c([N+](=O)[O-])c1)N1CCOCC1,-11,-100*,1%,6.5µM*,4,7.3µM*
Cc1ccc(S(=O)(=O)N2CCN(C3CC4CCC3C4)CC2)cc1 (configuration not stated),-61*,5,·,?,-23,?
CCCN(CCC)CCCNC(=O)c1cn(CC)c2ccc(S(=O)(=O)N3CCc4ccccc4C3)cc2c1=O,25,-103*,0%,21µM*,-5,18µM*
Cc1ccc(NC(=O)c2cccc(N3C(=O)C4C5C=CC(C5)C4C3=O)c2)cc1C (configuration not stated),5,-23,2%,23µM*,3,21µM*
COc1ccc(NS(=O)(=O)c2cc(NC(=O)c3ccc(=O)[nH]c3)ccc2N2CCCC2)cc1,-2,73,-3%,4.1µM*,-2,7.3µM*
COC(=O)[C@@]1(Cc2ccc(F)cc2)[C@H]2c3cc(C(=O)N(C)C)n(C)c3C[C@H]2CN1C(=O)c1ccccc1,?,-7,-4%,?,-3,?
CN1CCN(c2ccc(CNS(=O)(=O)Cc3cccc(C(F)(F)F)c3)cc2)CC1,14,0,0%,6.5µM*,-13,3.7µM*
COCCNC(=O)CCn1nc(-c2ccc(C)cc2)ccc1=O,-11,8,·,22%,6,1%
CC(=O)N(C(C)=O)c1ccc2c(c1)OCCO2,8,-1,-1%,5%,3,7%
CCOc1ccc(CNC(=O)c2cccn2-c2nnc(N3CCCCC3)s2)cc1OC,·,·,-6%,26µM*,-12,16µM*
COc1ccc(C(=O)NC(=S)Nc2cccc(S(=O)(=O)N3CCOCC3)c2)cc1,-7,-4,-1%,5.8µM*,-3,7.3µM*
Cc1cc(C)cc(NC(=S)/N=C(\N)Nc2nc(C)c3ccccc3n2)c1,13,2,-7%,21µM*,-4,15µM*
COc1ccc(NC(=O)CCCN(C)S(=O)(=O)c2ccc(C)cc2)cc1,-17,-6,-2%,?,-11,?
COc1ccc(-c2cc(C(F)(F)F)nc(SCCC(=O)N3CCN4CCCC4C3)n2)cc1 (configuration not stated),-9,-15,-20%,?,-7,26µM*
COc1ccccc1C(=O)NC(CCSC)C(=O)NCc1ccccn1 (configuration not stated),0,1,-3%,18%,2,-2%
CSCCC(NC(=O)c1ccccc1Cl)C(=O)OCC(=O)N1CCCC1=O (configuration not stated),6,-1,1%,2%,-3,-2%
CC(=O)NC1C(=O)N=C(SCC(=O)Nc2cccc(Cl)c2)NC1=O (configuration not stated),-4,7,2%,-6%,-1,-11%
Cc1ccccc1OCC(=O)N1N=C(C(F)(F)F)CC1(O)C(C)(C)C (configuration not stated),-18,-11,-1%,?,-5,16µM*
O=C1CC(c2cccs2)c2cc3c(cc2N1)OCCO3 (configuration not stated),26,7,1%,?,8,21µM*
O=c1cnnc(N/N=C/c2ccccn2)[nH]1,1,187,0%,4.6µM*,-13,3.3µM*
SMILES,DRD3 antagonist,IL1B secr inh,ClpP mod,DT40 TDP1 CPT,D3 ag,DT40 TDP1 no CPT
CCOC(=O)c1ccc(NC(=S)N2CCSC2c2ccc(Br)cc2)cc1 (configuration not stated),-21,22,-1%,?,-7,?
CCc1ccc(S(=O)(=O)c2cn(CC)c3cc(N4CCCCC4)c(F)cc3c2=O)cc1,·,·,25µM*,?,6,?
CC(CN(C)Cc1ccccc1)OC(=O)c1ccc(F)cc1 (configuration not stated),-69*,-8,1%,15µM*,-13,10µM*
CCN(CC)c1cc2c(cc1F)c(=O)c(S(=O)(=O)c1ccc(C)cc1)cn2Cc1ccc(F)cc1,·,·,13µM*,?,2,?
CCc1cc(=O)[nH]c(SCc2nc(-c3ccccc3)no2)n1,·,·,0%,?,13,?
CCOc1ccc(-c2cc(C(=O)N3CCN(c4cccc(C)c4)C(C)C3)c3ccccc3n2)cc1 (configuration not stated),·,·,-14%,16µM*,-2,7.3µM*
N#Cc1ccc(COC(=O)c2ccc3c(c2)OCO3)cc1,-4,-18,-5%,-13%,-13,2%
CC(=O)N(Cc1cccnc1)c1cccc(-c2nc3ccccc3s2)c1,-9,-62*,14µM*,?,2,?
S=c1[nH]nc(CCc2ccccc2)n1Cc1ccccc1,?,12,-1%,-30%,3,?
CCN(CC)CCn1c(SCC(=O)Nc2ccc3c(c2)CCC3)nc2ccccc2c1=O,-19,?,-18%,?,-3,2.3µM*
CNc1ccccc1C(C)(C)c1cc(-c2cccc(OC)c2)no1,13,7,·,4.6µM*,8,5.2µM*
Cc1cccn2c(=O)nc(SCC(=O)N3CCC(C)CC3)nc12,19,-5,0%,-10%,2,-27%
Cc1ccc(F)cc1CNC(=O)C1CCC(=O)N(C2CC2)C1 (configuration not stated),-6,-6,-1%,-10%,-2,-4%
NC(N)=NCC1COc2ccccc2O1 (configuration not stated),·,·,·,-20%,-27,?
COC(=O)c1ccc(C(=O)OC)c(NC(=O)CSc2nc(-c3ccco3)cc(C(F)(F)F)n2)c1,0,18,-4%,?,2,?

# Screening data: PubChem, National Center for Advancing Translational Sciences (NCATS)
